MBNL1 CUG block: inhibitors of human MBNL1 binding to CUG repeat RNA. Q9NR56. TR-FRET MBNL1-His/biotin-(CUG)12 binding, 665/545 ratio. Potency, µM (top dose mostly 57.5 µM), for inactives: top-dose activity change, negative = inhibition, usual class: inhibitors. 280,000 tested, 0.036% active. AID 2675; active = well fitted inhibition curve with a large enough effect in the signal ratio, with a control signal flat, not every such curve was filed as active; inconclusive = small, poorly fitted or top-dose-only effect, or effect the other way, or a change in a side signal; inactive = no such curve, though single readings can be large or run the other way; the % refers to the signal ratio; note: potency is the fitted concentration of half-maximal effect; % is set by controls: 0 for no effect and ±100 for the full control effect
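TR-FRET readout: Ex 340 nm, 665/545 nm emission ratio, normalized to buffer-only (basal) and MBNL1-(CUG)12 controls. Complex of MBNL1-His with Biotin-(CUG)12, compounds 92 nM–58 uM, incubated 60 min at room temperature.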
TRHR PAM: allosterically enhances the human TRH receptor | P34981 | TRHR cells, fluo-8 calcium fluorescence, EC20 TRH enhancement | enhancement, % at 2 µM | 360,000 tested, 0.66% active; in the data active = enhancement above about 30%; note: 0% is about no effect
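Enhancer read-out: after compound pinning and an initial kinetic agonist-mode read, an EC20 of TRH (10 nM final) was injected and fluo-8 calcium signal (Ex 480/Em 530) followed at 1 s/cycle for 100 cycles in TRHR-expressing cells.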
Epigenetic derep: regulators of epigenetic silencing causing reporter derepression in mouse cells | murine LDR cells, GFP reporter derepression, 30 h | Potency, µM (doses to about 53.9 µM), without a hit: top-dose GFP activation, usual class: activators | 280,000 tested, 0.2% active | AID 1865; note: potency is the fitted concentration of half-maximal effect; % of control where 0% means no effect; nearly all actives have a fitted effect of over 60% in size
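Reporter derepression read as number of fluorescent GFP-positive objects, 20-120 um in size, counted by laser-scanning cytometer. Mouse LDR line with an epigenetically silenced CMV-GFP locus; compound incubation 30 h, 37 C.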
IL2 activator: activators of IL-2; IL-2 activation reporter assay, cell-based qHTS; stimulated with anti-CD3/CD4/CD28 beads; in transgenic mouse T cells; activation, % (series mostly up to about 46 µM); 360,000 tested, 0.065% active; AID 652025; in the data active = activation above about 50%; inconclusive = mostly about 30% to 49%; note: 0% is about no effect
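First, unstimulated transgenic mouse T cells were exposed to compound for 60 min. Next, anti-CD3/anti-CD4-coated beads with anti-CD28 were added. Finally, after 18 h at 37 degrees C, EGFP and DsRed were imaged.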
CBFb-RUNX1 inh: blocks binding between human CBF-beta and RUNX1; Q01196+Q13951; AlphaScreen CBFb-His/RUNX1-biotin binding, biochemical; Potency, µM (top dose mostly 59.8 µM), for the others: top-dose activity, negative = inhibition, actives largely listed as inhibitors; 230,000 tested, under 10 active; AID 1477; note: % of control where 0% means no effect
Target sequence (Q01196 whole entry, looked up): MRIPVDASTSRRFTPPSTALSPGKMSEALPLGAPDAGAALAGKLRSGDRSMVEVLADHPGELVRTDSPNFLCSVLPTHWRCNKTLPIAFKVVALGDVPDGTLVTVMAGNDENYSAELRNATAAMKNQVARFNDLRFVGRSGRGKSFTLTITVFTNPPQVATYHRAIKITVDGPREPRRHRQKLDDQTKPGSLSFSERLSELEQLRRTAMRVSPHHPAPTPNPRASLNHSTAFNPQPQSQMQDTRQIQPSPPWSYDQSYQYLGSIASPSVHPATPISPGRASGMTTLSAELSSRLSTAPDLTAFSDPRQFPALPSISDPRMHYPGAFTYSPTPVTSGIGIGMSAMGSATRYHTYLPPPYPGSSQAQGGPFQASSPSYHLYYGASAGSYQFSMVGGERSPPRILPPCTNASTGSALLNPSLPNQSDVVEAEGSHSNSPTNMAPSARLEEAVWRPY
Target sequence (Q13951 whole entry, looked up): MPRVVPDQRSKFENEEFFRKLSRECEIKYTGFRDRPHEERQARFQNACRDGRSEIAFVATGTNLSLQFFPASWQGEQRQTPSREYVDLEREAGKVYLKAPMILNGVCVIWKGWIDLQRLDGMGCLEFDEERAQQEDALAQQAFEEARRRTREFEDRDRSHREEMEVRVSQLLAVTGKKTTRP
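Inhibition was taken as any reduction in AlphaScreen signal from the CBF-beta–RUNX1 pair (His and biotin tags, 30 nM each), measured after compound (15 min) and bead (90 min) incubations at room temperature.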
TRHR agonist: activates the human TRH receptor | P34981 | TRHR cells, calcium flux fluo-8, FDSS agonist mode | activation, % at 2 µM | 360,000 tested, 0.18% active; in the data active = activation above about 30%; note: 0% is about no effect
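TRHR-expressing cells loaded with fluo-8 calcium dye; 23 nL library compound pin-transferred, kinetic FDSS fluorescence (Ex 480/Em 530) recorded about 180 s for agonist-induced calcium release, before a 10 nM TRH EC20 addition for potentiator mode.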
MBNL1 TRFRET: blocks human MBNL1 binding to CUG repeat RNA, TR-FRET validation. TR-FRET MBNL1-His / biotin-(CUG)12 binding, 60 min. shares compounds with MBNL1 CUG block. Potency, µM (highest dose often 57.6 µM), without a hit: top-dose activity change, negative = inhibition, actives largely listed as inhibitors. 140 tested, 50% active. AID 493199
MBNL1 AlphaScrn: MBNL1-CUG RNA binding inhibition, AlphaScreen validation; shares compounds with MBNL1 CUG block; AID 493205; Potency, µM (titrated, usually from 57.7 µM), inactives show top-dose activity, negative = inhibition, usual class: inhibitors; AlphaScreen MBNL1-His / biotin-(CUG)12 binding; 140 tested, 30% active
Menin-MLL HTRF: hit in HTRF counterscreen for MBNL1-poly(CUG) binding inhibitors; Potency, µM (titrated, usually from 57.6 µM), inactives show at the highest dose activity, negative = inhibition, hits mostly inhibitors; shares compounds with MBNL1 CUG block; His-Menin/biotin-MLL peptide TR-FRET counterscreen; 120 tested, 20% active
Starred values were filed as active, the others as inactive; [ ] = remark or other dose. Sampled rows, rich in hits. Any-hit rate of the full collection: about 0.88%. Unless noted, calls come from the whole dose curve; as a rule, active = well fitted curve in the direction sought with a large enough effect; inconclusive = small, poorly fitted or top-dose-only effect, or another doubt; inactive = no such curve, though single readings can be large; an effect the other way counts as inactive or inconclusive.

COc1ccc(Cc2n[nH]c(=S)n2NC(=O)Nc2ccc(Cl)c(Cl)c2)cc1 was read as MBNL1 CUG block 14µM*, TRHR PAM -1, Epigenetic derep 1%, IL2 activator 0, CBFb-RUNX1 inh -3%, TRHR agonist -1, MBNL1 TRFRET 10µM*, MBNL1 AlphaScrn -28% and Menin-MLL HTRF 41µM*.
Screening COc1nnc(-c2ccc(N3CCCCC3)c(NC(=O)c3ccccc3)c2)c2ccccc12 returned TRHR PAM 3, Epigenetic derep 0% and TRHR agonist -1.
COc1ccccc1Nc1c2c(nc3ccc(NC(=O)c4ccc(OC)c(OC)c4)cc13)CCCC2 was read as TRHR PAM 4, Epigenetic derep 0% and TRHR agonist 0.
Screening Cc1nnc(SCCn2c(N3CCCCCC3)nc3c2c(=O)[nH]c(=O)n3C)s1 returned MBNL1 CUG block -3%, TRHR PAM 11, Epigenetic derep 4%, IL2 activator -3, CBFb-RUNX1 inh -5% and TRHR agonist 0.
`Cc1cc(=O)n2c(C(=O)Nc3ccc(Br)cc3)c(C(=O)Nc3ccccc3)sc2n1` gave TRHR PAM 7, Epigenetic derep 1% and TRHR agonist 0.
CNC[C@H](O)c1ccc(O)c(O)c1 was read as MBNL1 CUG block 22µM*, TRHR PAM -4, Epigenetic derep 0%, IL2 activator 0, CBFb-RUNX1 inh inconclusive, TRHR agonist -1, MBNL1 TRFRET -14%, MBNL1 AlphaScrn -2% and Menin-MLL HTRF 4%.
For CCn1c2ccccc2c2cc(NC(=O)c3coc(=O)c(Br)c3)ccc21 the results were MBNL1 CUG block 5%, TRHR PAM -2, Epigenetic derep 7%, CBFb-RUNX1 inh 4% and TRHR agonist 5.
NC(=O)c1ccc(NCCc2ccccc2)c([N+](=O)[O-])c1 was read as MBNL1 CUG block inconclusive, TRHR PAM 10, Epigenetic derep 0%, IL2 activator 1, CBFb-RUNX1 inh 11% and TRHR agonist -1.
Screening COc1cc(C(=O)N/N=C/c2ccc(OC)c(CN3CCN(c4ccc(F)cc4)CC3)c2)ccc1O returned MBNL1 CUG block 32µM*, TRHR PAM -7, Epigenetic derep -4%, IL2 activator -1, CBFb-RUNX1 inh 0%, TRHR agonist -1, MBNL1 TRFRET inconclusive, MBNL1 AlphaScrn -29% and Menin-MLL HTRF -18%.
Screening COc1ccc(-c2nc3ccncc3[nH]2)cc1OC returned MBNL1 CUG block 20µM*, TRHR PAM 3, Epigenetic derep -3%, IL2 activator 2, CBFb-RUNX1 inh 1%, TRHR agonist 0, MBNL1 TRFRET 6.5µM*, MBNL1 AlphaScrn -8% and Menin-MLL HTRF 18µM*.
Screening COc1cc2c(C#N)c(N3CCCCC3)nc(N)c2c(N)n1 returned MBNL1 CUG block 5%, TRHR PAM 2, Epigenetic derep 0%, IL2 activator 0, CBFb-RUNX1 inh 5%, TRHR agonist 0, MBNL1 TRFRET 9%, MBNL1 AlphaScrn 13% and Menin-MLL HTRF 2%.
COc1ccc(NC(=O)CSc2nc3nc(C)c(Cc4ccccc4)c(C)n3n2)cc1OC was read as TRHR PAM 1, Epigenetic derep -2% and TRHR agonist -1.
Screening CCC(CC)NC(=O)Nc1ccc(F)c(Cl)c1 returned MBNL1 CUG block 40µM*, TRHR PAM 2, Epigenetic derep 0%, IL2 activator -2, CBFb-RUNX1 inh 9%, TRHR agonist -1, MBNL1 TRFRET inconclusive, MBNL1 AlphaScrn 4% and Menin-MLL HTRF -23%.
`O=S(=O)(c1ccc2c(c1)OCCO2)N1CCN(S(=O)(=O)c2ccccc2Cl)CC1` gave TRHR PAM 1 and TRHR agonist 0.
For O=C(OC[C@H]1O[C@@H](OC(=O)c2cc(O)c(O)c(OC(=O)c3cc(O)c(O)c(O)c3)c2)[C@H](OC(=O)c2cc(O)c(O)c(OC(=O)c3cc(O)c(O)c(O)c3)c2)[C@@H](OC(=O)c2cc(O)c(O)c(OC(=O)c3cc(O)c(O)c(O)c3)c2)[C@@H]1OC(=O)c1cc(O)c(O)c(OC(=O)c2cc(O)c(O)c(O)c2)c1)c1cc(O)c(O)c(OC(=O)c2cc(O)c(O)c(O)c2)c1 the results were TRHR PAM -3, TRHR agonist -1 and Menin-MLL HTRF 37µM*.
Screening COc1ccc(CCNC(=O)C2CC(=O)N(c3ccc(C)cc3)C2)cc1OC (stereo unspecified) returned MBNL1 CUG block -4%, TRHR PAM -4, IL2 activator 0, TRHR agonist 0, MBNL1 TRFRET inconclusive, MBNL1 AlphaScrn -8% and Menin-MLL HTRF 1%.
`CC(C)(C)OC(=O)Cc1nnc(C(C(=O)OCc2ccccc2)c2ccccc2)s1` (stereo unspecified) gave TRHR PAM -2 and TRHR agonist 1.
`Cc1cc2c(s1)c1cnn(Cc3ccc(F)c(C)c3)c(=O)c1n2C` gave TRHR PAM 1 and TRHR agonist -1.
Screening CCOC(=O)/C(=N\Nc1ccccc1Cl)N1CC(C)OC(C)C1 (stereo unspecified) returned MBNL1 CUG block 0.025µM*, TRHR PAM 7, Epigenetic derep -1%, IL2 activator -1, CBFb-RUNX1 inh 5%, TRHR agonist -1, MBNL1 TRFRET -4%, MBNL1 AlphaScrn -6% and Menin-MLL HTRF -1%.
`Cc1ccc(S(=O)(=O)c2cn(CC(=O)Nc3ccc4c(c3)OCO4)c3ccc(C)cc3c2=O)cc1` gave TRHR PAM 14, Epigenetic derep -4% and TRHR agonist 1.
For Cc1ccc(C(=O)Nc2cccc(-c3nc4ccccc4o3)c2)c(Cl)c1 the results were TRHR PAM -3, Epigenetic derep 1% and TRHR agonist 1.

Screens deposited in PubChem by National Center for Advancing Translational Sciences (NCATS).
